# High-throughput results as filed in PubChem BioAssay.
# BoNT F protease: inhibitors of Botulinum neurotoxin F light chain protease; Multiplex microsphere protease cleavage assay, flow cytometry; inhibition, % at 10 µM; hit rate 0.22% among 360,000; in the data active = inhibition above about 35%, passing the limit was not always enough; inconclusive = no clear call, values can overlap the other calls; note: plate controls were buffer without enzyme for full effect and enzyme alone for no effect
# Anthrax LF inh2: inhibitors of Bacillus anthracis lethal factor protease | P15917 | multiplex microsphere protease cleavage assay, LF | inhibition, % at 10 µM | hit rate 0.12% among 360,000 | AID 588501; note: plate controls were buffer without enzyme for full effect and enzyme alone for no effect
# Target sequence (P15917 whole entry, looked up): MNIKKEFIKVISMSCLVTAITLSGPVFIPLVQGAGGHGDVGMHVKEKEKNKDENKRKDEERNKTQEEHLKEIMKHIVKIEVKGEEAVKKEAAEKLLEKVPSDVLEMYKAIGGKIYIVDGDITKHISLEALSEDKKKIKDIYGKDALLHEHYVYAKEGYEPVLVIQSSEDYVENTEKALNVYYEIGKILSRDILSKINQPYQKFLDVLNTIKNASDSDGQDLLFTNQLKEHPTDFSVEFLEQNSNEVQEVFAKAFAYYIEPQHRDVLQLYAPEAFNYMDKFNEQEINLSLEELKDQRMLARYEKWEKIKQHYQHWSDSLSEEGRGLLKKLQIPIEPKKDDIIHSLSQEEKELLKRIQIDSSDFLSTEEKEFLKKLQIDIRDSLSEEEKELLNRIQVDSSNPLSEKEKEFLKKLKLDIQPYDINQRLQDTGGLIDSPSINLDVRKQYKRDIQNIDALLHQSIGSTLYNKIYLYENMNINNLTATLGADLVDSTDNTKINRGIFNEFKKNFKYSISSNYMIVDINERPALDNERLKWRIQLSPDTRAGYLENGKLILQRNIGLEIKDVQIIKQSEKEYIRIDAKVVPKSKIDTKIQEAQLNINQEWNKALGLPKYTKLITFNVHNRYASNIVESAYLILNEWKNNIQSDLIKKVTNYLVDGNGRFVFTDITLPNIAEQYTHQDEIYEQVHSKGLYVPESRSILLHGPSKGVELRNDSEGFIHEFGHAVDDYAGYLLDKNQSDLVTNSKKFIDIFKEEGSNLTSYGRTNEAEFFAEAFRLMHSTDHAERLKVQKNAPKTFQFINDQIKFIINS
# BoNT A protease: BoNT A light chain protease inhibition | inhibition, % at 10 µM | hit rate 0.17% among 360,000 | multiplex microsphere protease substrate cleavage, flow cytometry; note: plate controls were buffer without enzyme for full effect and enzyme alone for no effect
# Bead autofluor: compound fluorescence in toxin protease inhibitor counterscreen | hit rate 3.1% among 360,000 | compound autofluorescence counterscreen, microsphere flow cytometry; hits give high values | AID 624483 | fluorescence intensity (no concentration beside the values); in the data active = fluorescence intensity above about 16000; inconclusive = no clear call, values can overlap the other calls
# Starred values were filed as active, the others as inactive; ? = inconclusive. In the library only some 3.5% were active in any assay of this set; here they are far more common. Cut-off read from the data, not from the text of the source, unless noted: active = inhibition above about 30%; inconclusive = no clear call, values can overlap the other calls; inactive = below that.
SMILES,BoNT F protease,Anthrax LF inh2,BoNT A protease,Bead autofluor
CN1/C(=C\C=C2C(=O)NC(=S)NC2=O)C(C)(C)c2ccccc21,-60,-12,-13,14576
COc1ccccc1Nc1nc2c(C)cccc2cc1C#N,1,-1,0,16724*
COc1ccc(/C=C(/NC(=O)c2ccccc2)C(=O)N2CCCC2)cc1,-16,14,-2,3605
Cc1c(NC(=O)CC(=O)Nc2c(C)n(C)n(-c3ccccc3)c2=O)c(=O)n(-c2ccccc2)n1C,0,1,1,7785
CCOC(=O)C1=C(C)NC(C)=C(C(=O)OCC)C1/C=C/c1ccccc1OC,-2,0,0,2545
CC(C)(C(=O)c1ccccc1)/[N+]([O-])=C/c1ccc(Br)cc1,7,-4,3,22272*
c1coc(CN(Cc2ccco2)c2ncnc3c2oc2ccccc23)c1,-1,-3,1,19845*
O=C(Nc1cccs1)NC1CCCC1,1,-1,0,3254
CC1(C(=O)NCc2cccnc2)CCN1C(=O)c1cccc(F)c1 (centres undefined),-7,-6,0,3956
CC(/C=N/NC(=O)c1ccccc1F)=C\c1ccccc1,-6,-7,-3,6308
Cc1ccccc1Oc1ccc2c(c1)[C@@H]1C[C@H](N(C)C(=O)c3cccnc3)[C@H]([C@H](C)O)C(=O)N1CC2,-6,-6,0,2854
CC1CCCCN1C(=O)c1ccc(C(=O)N2CCCCC2C)cc1 (centres undefined),4,0,3,21133*
O=C(Nc1ccc(N2CCN(Cc3ccccc3)CC2)cc1)c1ncn[nH]1,-13,-5,0,23010*
CN(Cc1ccccc1)C(=O)c1cn(C)c2ccc(S(=O)(=O)N3CCCC3)cc2c1=O,3,-1,0,5433
CCOC(=O)c1[nH]c(C)c(C(=O)NC(C)CC)c1C (centres undefined),-4,1,0,5433
Fc1ccc(C(c2nnnn2C2CCCC2)N2CCc3ccccc32)cc1 (centres undefined),-5,-3,-3,17043*
Cc1cccc(NC(=O)c2cc(NC(=O)C3CC=CCC3C(=O)O)ccc2N2CCOCC2)c1 (centres undefined),-5,0,-1,23987*
NS(=O)(=O)c1ccc(NC(=S)Nc2ccc(OCc3ccccc3)cc2)cc1,0,-2,-1,4131
O=C1NC(=O)N(Cc2cccs2)C(=O)/C1=C/c1ccc(N2CCOCC2)cc1,-9,-9,0,3175
CC(C)[N+]1=C2C=CC=CC=C2SC12C([N+](=O)[O-])=CC(=[N+]([O-])[O-])C=C2[N+](=O)[O-] (centres undefined),?,-12,41*,2794
Cc1ccc(-n2c(O)c(/C=C3/C(c4ccccc4)=Nc4ccccc43)c(=O)[nH]c2=O)cc1,-9,1,0,2108
COc1ccc(NC(=O)CSc2nnc(-c3ccc(C)cc3)n2N)cc1,-5,-3,0,9474
O=C(CSCc1ccccc1)NC1CCSC1=O (centres undefined),-3,-1,-2,23850*
CCS(=O)(=O)c1ccc2oc(Nc3cc(C)cc(C)c3)nc2c1,-2,-2,-1,20341*
CC(=O)Nc1ccc(-c2ccnc3c2CC(C)(C(=O)NCc2ccc(F)c(F)c2)O3)cc1 (centres undefined),-1,-11,0,3209
SMILES,BoNT F protease,Anthrax LF inh2,BoNT A protease,Bead autofluor
CC(C)CN(C(=O)COc1ccc(Br)cc1C=O)C1CCS(=O)(=O)C1 (centres undefined),-6,4,-8,?
Cc1c(NC(=O)CSc2nncc3ccccc23)c(=O)n(-c2ccccc2)n1C,2,-6,?,20089*
COc1ccc(S(=O)(=O)N2CCOCC2)cc1C(=O)N(C)Cc1ccco1,-6,-2,0,?
O=c1c2c3c(sc2n2cnnc2n1CCc1ccccc1)CCCC3,-2,-4,-2,16649*
CN(Cc1ccccc1)C(=O)c1cc(-c2ccc(Br)cc2)on1,-2,-3,-1,23868*
NC(=O)C1CCN(CCS(=O)(=O)c2ccc(Cl)cc2)CC1,6,-8,0,4531
COCCn1c(=S)[nH]c2cc(C(=O)N3CC(C)CC(C)C3)ccc2c1=O (centres undefined),4,1,2,5573
COCCNC(=O)c1nn2cccnc2c1Cl,-2,0,1,19754*
Cn1c(NCc2cccs2)nc2ccccc21,8,0,1,2923
COc1ccc(CNC(=O)CCCn2c(SCC#N)nc3cc4c(cc3c2=O)OCO4)cc1,0,-1,3,21923*
COCc1[nH]nc2c1C(c1ccc(F)cc1F)C(C#N)=C(N)O2 (centres undefined),-5,2,-2,7050
CC(C)(C)C(=O)N(CCN(C(=O)C(C)(C)C)c1ccccc1)c1ccccc1,-1,0,1,23201*
COc1ccccc1CNC(=O)c1cccc(S(=O)(=O)N2CCN(C)CC2)c1,-6,-5,-1,4283
Cc1ccnc(Nc2cccnc2)n1,-9,-8,0,6642
Cc1ccc(NC(=S)NC(=O)CC2CC(C)(C)OC2=O)cc1 (centres undefined),-2,-1,0,2454
COc1cc2c(cc1OC)C(C)N(S(=O)(=O)c1ccc(C)cc1)CC2 (centres undefined),-4,4,0,3602
COC(=O)CCCCC1SCC(NC(=O)c2ccccc2)C1Cl (centres undefined),8,7,0,2278
CC(C)Cc1nc2oc3c(NCC4CCCO4)ncnc3c2c2c1CCC2 (centres undefined),3,2,?,18869*
COc1ccc(C(C)=O)cc1COC(=O)c1cccc(N(C)C)c1,39*,-4,0,3334
C=CCN1/C(=C(\C#N)C2=NS(=O)(=O)c3ccccc32)N(C)c2ccccc21,2,-2,-1,16828*
COCCNc1nc(Oc2cccc3ccccc23)c2sccc2n1,0,-7,0,3686
CC(C)C[C@H]1CN(CCCC[C@@H]2CNC(=O)C(=O)N2CCc2ccccc2)C(=O)C(=O)N1CCC1CCCCC1,1,2,0,4343
Cc1c(F)cccc1NC(=O)c1ccc2c(c1)CCN2S(C)(=O)=O,?,-30,-3,4215
N#Cc1ccccc1NC(=O)CNc1ccccc1N1CCCCC1,-4,-4,?,22615*
CCOC(=O)/C(C#N)=C/C=C1\C=Cc2ccccc2N1CC,178*,46*,0,119384*
SMILES,BoNT F protease,Anthrax LF inh2,BoNT A protease,Bead autofluor
CCOC(=O)/C(=C/C1=CC(=C/N(C)C)/C(=O)O1)C(C)=O,36*,-8,0,2895
CC(=O)Nc1cc(-c2ccccc2Cl)cn2c(-c3ccc(S(C)(=O)=O)cc3)cnc12,-4,4,0,4491
C=CCn1c(C)cc(C)c(C#N)c1=O,1,-5,0,22789*
COc1cccc(-c2csc(N3CCN(C(=S)Nc4ccccc4)CC3)n2)c1,-12,-3,-2,10311
CC(C(=O)NC1=NCCS1)N1C(=O)c2ccccc2C1=O (centres undefined),-7,-4,-2,23583*
CCN(CC)C(=O)c1ccc(-c2nnc(Nc3ccc(O)cc3)c3ccccc23)cc1,6,-1,-5,4659
